Among the data in PubChem BioAssay (Tox21) are Potency and outcome values, retold here.

Inconclusive results are not listed. Activity calls are given as the source filed them. Unless noted, calls follow the shape of the dose curve; as a rule, active = well fitted curve in the direction sought with a large enough effect in the repeat runs; inconclusive = weak or mixed curves; inactive = flat fitted curve, though single readings scatter.

A short description of test [1]: qHTS assay to test for compound auto fluorescence at 460 nm (blue) in HEK293 cell free culture (AID 720681). The gist of the method: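 Test compounds were pinned into cell-free culture medium (DMEM with 10% FBS) and fluorescence was read directly at Ex/Em 405/460 nm. Signals were expressed as fluorescence equivalents of triamterene, with DMSO vehicle as control.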
(In qHTS, concentration-response curves come from the screen itself.)

The nature of test [2]: qHTS assay to test for compound auto fluorescence at 535 nm (green) in HEK293 cell free culture (AID 720682). The method, boiled down:
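DMEM + 10% FBS, cell-free; cpd or DMSO pinned in; Ex485/Em535 read; output as fluorescein-equivalent signal.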

The nature of test [3]: qHTS assay to test for compound auto fluorescence at 590 nm (red) in HEK293 cell free culture (AID 720683). The gist of the method:
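Tox21 10K library compounds were pinned into cell-free DMEM with 10% FBS and fluorescence was read at excitation 540 nm. Activity is expressed as Rose Bengal sodium equivalency.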

The nature of test [4]: qHTS assay to test for compound auto fluorescence at 590 nm (red) in HepG2 cell free culture (AID 720684). The method, boiled down: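 Measured in medium alone (MEM containing 10% FBS) following pintool addition of compound; emission at 590 nm with 540 nm excitation, referenced to Rose Bengal sodium.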
Test [5] is described as follows: qHTS assay to test for compound auto fluorescence at 460 nm (blue) in HepG2 cell free culture (AID 720685). The method, boiled down: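 Compound (23 nL) or DMSO pinned into cell-free MEM with 10% FBS; blue fluorescence read at 405/460 nm excitation/emission, expressed as auto-fluorescence equivalency to triamterene.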
The nature of test [6]: qHTS assay to test for compound auto fluorescence at 535 nm (green) in HepG2 cell free culture (AID 720686).
A short description of test [7]: qHTS assay to test for compound auto fluorescence at 460 nm (blue) in HepG2 cells (AID 720687). The gist of the method: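 Cells (2,000/well in MEM with 10% FBS) attached overnight at 37 C, then were exposed to compound or DMSO for 1 hr at 37 C, 5% CO2. Fluorescence read at Ex/Em 405/460 nm, expressed as triamterene-equivalent signal.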
Test [8] in a line: qHTS assay to test for compound auto fluorescence at 535 nm (green) in HEK293 cells (AID 720680).
For test [9], the target named is Glucocorticoid receptor (Homo sapiens) (UniProt P04150). The experiment in a line: qHTS assay to identify small molecule antagonists of the glucocorticoid receptor (GR) signaling pathway (AID 720692; active = well fitted inhibition curve with a large enough effect in the signal ratio in the repeat runs, not every such curve was filed as active; the % refers to the signal ratio; also: potency is read from the fitted curve at half-maximal effect). The gist of the method:
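Dexamethasone (5 nM final) stimulated a stably integrated GRE-beta-lactamase reporter in HeLa cells during 18 h co-incubation with compounds; signal was quantified as fluorescence intensity of B/G FRET substrate after 2 h.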

The target is the same in test [10]. The experiment in a line: qHTS assay to identify small molecule agonists of the glucocorticoid receptor (GR) signaling pathway (AID 720691; active = well fitted activation curve with a large enough effect in the signal ratio in the repeat runs, not every such curve was filed as active; the % refers to the signal ratio). The settings on record: GR-bla HeLa, beta-lactamase reporter ratio, 18 h; activation: at 62.4 µM (top of the series). The method, boiled down: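 Reporter read-out: fluorescence intensity following 2 h room-temperature LiveBLAzer B/G FRET substrate loading. Prior step: GR-bla HeLa cells held 4 h, then treated 18 h at 37 C.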

Sequence of Glucocorticoid receptor (Homo sapiens) (P04150 whole entry, looked up): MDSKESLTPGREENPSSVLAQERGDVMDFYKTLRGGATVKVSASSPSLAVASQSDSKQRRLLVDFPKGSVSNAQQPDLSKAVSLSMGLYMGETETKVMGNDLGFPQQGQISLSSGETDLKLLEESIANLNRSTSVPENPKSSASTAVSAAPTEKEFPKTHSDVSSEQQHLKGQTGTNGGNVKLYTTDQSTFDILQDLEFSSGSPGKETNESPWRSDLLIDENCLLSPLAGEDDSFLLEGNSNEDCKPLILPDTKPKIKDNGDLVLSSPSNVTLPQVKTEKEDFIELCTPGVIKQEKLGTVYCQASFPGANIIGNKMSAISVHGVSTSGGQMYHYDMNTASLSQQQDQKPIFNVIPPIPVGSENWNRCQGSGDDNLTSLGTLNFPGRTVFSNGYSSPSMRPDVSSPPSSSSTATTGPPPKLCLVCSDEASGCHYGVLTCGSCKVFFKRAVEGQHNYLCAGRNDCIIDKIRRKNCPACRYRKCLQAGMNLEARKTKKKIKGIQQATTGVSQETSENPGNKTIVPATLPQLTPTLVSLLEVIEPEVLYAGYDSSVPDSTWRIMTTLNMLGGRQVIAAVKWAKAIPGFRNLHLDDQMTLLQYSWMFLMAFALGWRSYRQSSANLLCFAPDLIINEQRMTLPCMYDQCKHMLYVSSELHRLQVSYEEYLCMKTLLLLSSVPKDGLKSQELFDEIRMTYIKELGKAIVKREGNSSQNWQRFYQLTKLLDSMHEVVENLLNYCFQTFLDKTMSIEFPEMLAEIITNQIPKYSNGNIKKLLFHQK

In the case of `Clc1nc(C(Cl)(Cl)Cl)c(Cl)c(Cl)c1Cl`, the Potency entry in test [1], in test [5], in test [6] and in test [7] was “inactive” throughout. Also, the molecule was called inactive in test [2], in [3] and in [4].
Take `N[C@H](C(=O)O)[C@@H]1CC(Cl)=NO1`: the Potency result in [1], in [5], in test [6] and in test [7] was “inactive” in each case. Moreover, the result in [2], in test [3] and in test [4] was inactive.
Turning to `Cc1ccc(Cl)c(N)c1Cl`, the Potency entry in test [1], in test [5], in test [6] and in [7] was “inactive” throughout. Also, the molecule was called inactive in [2], in [3] and in test [4].
On to `c1ccc(-c2ccc(C(c3ccccc3)n3ccnc3)cc2)cc1` (stereo not given), for which the result in test [8], in test [2], in test [3] and in test [4] was inactive. The Potency result in test [1], in [6] and in [7] was “inactive” in each case. Besides, the Potency in [9] is 23.9 µM (active).
For the molecule `CO/N=C(\C(=O)N[C@@H]1C(=O)N2C(C(=O)[O-])=C(C[n+]3ccc(N)n3CCO)CS[C@H]12)c1csc(N)n1`, the call in test [8], in test [2], in test [3] and in test [4] was inactive. The Potency entry in test [1], in [6], in test [10] and in test [9] was “inactive” throughout.
For the molecule `CC(=O)O[C@H]1C[C@@H]2CC[C@@H]3[C@H](CC[C@@]4(C)[C@H]3C[C@H]([N+]3(C)CCCCC3)[C@@H]4OC(C)=O)[C@@]2(C)C[C@@H]1[N+]1(C)CCCCC1`, the call in test [8], in [2], in [3] and in [4] was inactive. Besides, the Potency entry in test [1], in [6], in test [7], in test [10] and in test [9] was “inactive” throughout.
For `CN1C(=O)C[C@@H](C(=O)N[C@@H](Cc2cnc[nH]2)C(=O)N2CCC[C@H]2C(N)=O)NC1=O`, the Potency result in [1], in test [5], in test [6] and in test [7] was “inactive” each time. The outcome in test [2], in test [3] and in test [4] was inactive.
Take `O=C1OC(=O)c2cc(-c3ccc4c(c3)C(=O)OC4=O)ccc21`: the molecule was called inactive in test [8], in test [2], in [3] and in test [4]. The Potency entry in [1], in [6], in test [7] and in test [10] was “inactive” throughout.
Consider `C=CC[N+]1([C@H]2C[C@H]3[C@@H]4CC[C@H]5C[C@H](O)[C@@H](N6CCOCC6)C[C@]5(C)[C@H]4CC[C@]3(C)[C@H]2OC(C)=O)CCCC1`, for which the result in test [8], in [2], in test [3] and in [4] was inactive. Besides, the Potency entry in [1], in test [6], in test [7] and in [10] was “inactive” throughout.
Regarding `CC[N+](CC)(CC)CCC(O)(c1ccccc1)C1CCCCC1` (stereo not given), the molecule was called inactive in test [8], in [2], in test [3] and in test [4]. Also, the Potency result in test [1], in [6], in test [7], in test [10] and in test [9] was “inactive” each time.
In the case of `CC(=O)Nc1ccc(OC(C)=O)cc1`, the call in test [8], in test [2], in [3] and in [4] was inactive. Further, the Potency entry in test [1], in [6], in test [7], in test [10] and in test [9] was “inactive” in each case.
Consider `COc1cc2c(cc1O)CCN[C@]21CS[C@@H]2c3c(OC(C)=O)c(C)c4c(c3[C@H](COC1=O)N1[C@@H]2[C@H]2c3c(cc(C)c(OC)c3O)C[C@@H]([C@@H]1O)N2C)OCO4`, for which the outcome in [8], in test [2], in [3] and in test [4] was inactive. Besides, the Potency entry in [5], in test [6] and in test [7] was “inactive” each time.
`Cc1ccc(C(C)(C)c2ccc(C)cc2)cc1`: the outcome in test [8], in test [2], in [3] and in [4] was inactive. Further, the Potency entry in test [1], in test [6], in [7], in [10] and in test [9] was “inactive” in each case.
`C[C@@H]1C(=O)NC2=Nc3cccc(Cl)c3CN21`: the result in test [8], in [2], in [3] and in test [4] was inactive. In addition, the Potency result in test [1], in [6], in test [7] and in test [10] was “inactive” in each case.
Consider `CC1(C)S[C@@H]2[C@H](N3C(=O)C(c4ccccc4)NC3(C)C)C(=O)N2[C@H]1C(=O)O` (stereo not given in full), for which the molecule was called inactive in [8], in test [2], in [3] and in test [4]. The Potency result in [1], in [6] and in test [7] was “inactive” in each case.
For the molecule `C=C1[C@H](CO)[C@@H](O)C[C@@H]1n1cnc2c(=O)[nH]c(N)nc21`, the molecule was called inactive in test [8], in test [2], in [3] and in test [4]. In addition, the Potency result in [1], in [6], in test [7], in test [10] and in test [9] was “inactive” in each case.
Regarding `COc1cccc(-c2ccc(/C=C\CN3CCCCCC3)cc2Cl)c1`, the Potency entry in test [1], in [5], in test [6] and in test [7] was “inactive” each time. Moreover, the outcome in test [2], in test [3] and in test [4] was inactive.
As to `Cc1cc(-c2ccc(N=Nc3ccc4c(S(=O)(=O)O)cc(S(=O)(=O)O)c(N)c4c3O)c(C)c2)ccc1N=Nc1ccc2c(S(=O)(=O)O)cc(S(=O)(=O)O)c(N)c2c1O`, the outcome in test [8], in [2], in test [3] and in [4] was inactive. The Potency result in test [1], in test [6], in test [7], in test [10] and in test [9] was “inactive” each time.
For the molecule `C[C@H](Cc1ccc(O)c(O)c1)[C@@H](C)Cc1ccc(O)c(O)c1`, the result in [8], in [2], in [3] and in test [4] was inactive. Besides, the Potency result in test [1], in [6], in test [7] and in test [10] was “inactive” each time.
With `CC(C)[N+]1(C)[C@@H]2CC[C@H]1CC(OC(=O)C(CO)c1ccccc1)C2` (stereo not given in full), the Potency entry in test [1], in test [5], in test [6], in test [7] and in test [10] was “inactive” throughout. Further, the result in test [2], in test [3] and in test [4] was inactive.
Regarding `Oc1ccc(Cl)cc1C1CCCC1`, the Potency entry in test [1], in test [5], in [6] and in test [7] was “inactive” in each case. Further, the result in test [2], in test [3] and in test [4] was inactive.
Consider `CCc1cn([C@H]2C[C@H](O)[C@@H](CO)O2)c(=O)[nH]c1=O`, for which the Potency result in [1], in [5], in test [6], in test [7], in test [10] and in test [9] was “inactive” throughout. Moreover, the call in test [2], in test [3] and in [4] was inactive.
Consider `c1ccc(-n2cnnn2)cc1`, for which the Potency result in test [1], in test [5], in test [6], in [10] and in [9] was “inactive” throughout. The molecule was classed as inactive in test [2], in test [3] and in [4].
Regarding `NC(=O)[C@H]1O[C@@H](O)[C@H](O)[C@@H](O)[C@@H]1O`, the Potency result in [1], in test [5], in test [6], in test [7], in test [10] and in [9] was “inactive” throughout. Moreover, the result in test [2], in test [3] and in test [4] was inactive.
Consider `N[C@@H](Cc1cnc[nH]1)C(=O)O`, for which the Potency entry in [1], in [5], in test [6], in test [7], in test [10] and in test [9] was “inactive” in each case. The result in [2], in test [3] and in test [4] was inactive.
For the molecule `CCCCCCCCCCCC[n+]1ccc2ccccc2c1`, the Potency result in [1], in test [5], in [6] and in test [7] was “inactive” each time. The call in [2], in test [3] and in test [4] was inactive.
Turning to `CNCCC=C1c2ccccc2CCc2ccccc21`, the Potency result in [1], in test [5], in [6] and in [7] was “inactive” each time. Further, the call in test [2], in [3] and in [4] was inactive.
